Measurements published in ChEMBL document CHEMBL1961873, “Compounds: GSK PKIS; Assays: Nanosyn kinase panel” (2012).

Assays:
[1] = molecular target: Tyrosine-protein kinase Fer (Homo sapiens) (UniProt P16591); conditions: at 1 µM
[2] = molecular target: Tyrosine-protein kinase Fes/Fps (Homo sapiens) (UniProt P07332); conditions: at 0.1 µM
[3] = molecular target: Tyrosine-protein kinase Fes/Fps (Homo sapiens) (UniProt P07332); conditions: at 1 µM
[4] = molecular target: Fibroblast growth factor receptor 1 (Homo sapiens) (UniProt P11362); conditions: at 0.1 µM
[5] = molecular target: Fibroblast growth factor receptor 1 (Homo sapiens) (UniProt P11362); conditions: at 1 µM
[6] = molecular target: Fibroblast growth factor receptor 2 (Homo sapiens) (UniProt P21802); conditions: at 0.1 µM
[7] = molecular target: Fibroblast growth factor receptor 2 (Homo sapiens) (UniProt P21802); conditions: at 1 µM
[8] = molecular target: Fibroblast growth factor receptor 3 (Homo sapiens) (UniProt P22607); conditions: at 1 µM
[9] = molecular target: Fibroblast growth factor receptor 4 (Homo sapiens) (UniProt P22455); conditions: at 0.1 µM
[10] = molecular target: Fibroblast growth factor receptor 4 (Homo sapiens) (UniProt P22455); conditions: at 1 µM
[11] = molecular target: Tyrosine-protein kinase Fgr (Homo sapiens) (UniProt P09769); conditions: at 0.1 µM
[12] = molecular target: Tyrosine-protein kinase Fgr (Homo sapiens) (UniProt P09769); conditions: at 1 µM
[13] = molecular target: Vascular endothelial growth factor receptor 1 (Homo sapiens) (UniProt P17948); conditions: at 0.1 µM
[14] = molecular target: Vascular endothelial growth factor receptor 1 (Homo sapiens) (UniProt P17948); conditions: at 1 µM
[15] = molecular target: Receptor-type tyrosine-protein kinase FLT3 (Homo sapiens) (UniProt P36888); conditions: at 0.1 µM
[16] = molecular target: Receptor-type tyrosine-protein kinase FLT3 (Homo sapiens) (UniProt P36888); conditions: at 1 µM
[17] = tested on: T1, Receptor-type tyrosine-protein kinase FLT3 (Homo sapiens), P36888 [D835Y]; conditions: at 0.1 µM
T1 sequence (whole entry): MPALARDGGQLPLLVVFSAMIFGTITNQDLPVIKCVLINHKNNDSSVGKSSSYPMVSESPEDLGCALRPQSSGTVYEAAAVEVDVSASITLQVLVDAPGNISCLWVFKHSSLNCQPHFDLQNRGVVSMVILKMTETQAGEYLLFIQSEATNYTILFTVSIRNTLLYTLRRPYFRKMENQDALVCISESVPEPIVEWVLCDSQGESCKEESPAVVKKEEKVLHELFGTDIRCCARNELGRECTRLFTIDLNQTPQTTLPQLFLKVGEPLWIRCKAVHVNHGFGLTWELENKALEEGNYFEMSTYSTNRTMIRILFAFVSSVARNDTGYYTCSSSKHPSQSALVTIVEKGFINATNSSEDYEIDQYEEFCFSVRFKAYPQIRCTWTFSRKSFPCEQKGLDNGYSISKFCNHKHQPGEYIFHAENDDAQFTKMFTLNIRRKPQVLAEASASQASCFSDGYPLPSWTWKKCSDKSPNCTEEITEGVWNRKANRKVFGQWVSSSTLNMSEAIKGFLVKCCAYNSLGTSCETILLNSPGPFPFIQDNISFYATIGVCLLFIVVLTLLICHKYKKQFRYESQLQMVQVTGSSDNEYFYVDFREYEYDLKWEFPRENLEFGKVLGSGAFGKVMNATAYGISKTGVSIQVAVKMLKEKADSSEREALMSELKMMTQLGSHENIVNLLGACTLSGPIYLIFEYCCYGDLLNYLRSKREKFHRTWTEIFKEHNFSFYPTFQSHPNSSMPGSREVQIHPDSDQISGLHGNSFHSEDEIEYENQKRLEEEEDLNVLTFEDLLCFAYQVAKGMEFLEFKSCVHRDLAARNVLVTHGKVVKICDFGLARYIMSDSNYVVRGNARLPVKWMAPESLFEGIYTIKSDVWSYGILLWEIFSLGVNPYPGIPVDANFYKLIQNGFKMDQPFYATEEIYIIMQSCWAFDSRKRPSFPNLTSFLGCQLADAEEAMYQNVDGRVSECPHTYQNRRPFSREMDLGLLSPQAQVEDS

[18] = molecular target: Non-receptor tyrosine-protein kinase TYK2 (Homo sapiens) (UniProt P29597); conditions: at 1 µM;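 further: values are mean percent inhibition of TYK2 kinase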
[19] = molecular target: T2, Tyrosine-protein kinase receptor TYRO3 (Homo sapiens) (UniProt Q06418); conditions: at 0.1 µM;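 further: reported percentages are averaged inhibition values of TYRO3 kinase activity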
T2 sequence (whole entry): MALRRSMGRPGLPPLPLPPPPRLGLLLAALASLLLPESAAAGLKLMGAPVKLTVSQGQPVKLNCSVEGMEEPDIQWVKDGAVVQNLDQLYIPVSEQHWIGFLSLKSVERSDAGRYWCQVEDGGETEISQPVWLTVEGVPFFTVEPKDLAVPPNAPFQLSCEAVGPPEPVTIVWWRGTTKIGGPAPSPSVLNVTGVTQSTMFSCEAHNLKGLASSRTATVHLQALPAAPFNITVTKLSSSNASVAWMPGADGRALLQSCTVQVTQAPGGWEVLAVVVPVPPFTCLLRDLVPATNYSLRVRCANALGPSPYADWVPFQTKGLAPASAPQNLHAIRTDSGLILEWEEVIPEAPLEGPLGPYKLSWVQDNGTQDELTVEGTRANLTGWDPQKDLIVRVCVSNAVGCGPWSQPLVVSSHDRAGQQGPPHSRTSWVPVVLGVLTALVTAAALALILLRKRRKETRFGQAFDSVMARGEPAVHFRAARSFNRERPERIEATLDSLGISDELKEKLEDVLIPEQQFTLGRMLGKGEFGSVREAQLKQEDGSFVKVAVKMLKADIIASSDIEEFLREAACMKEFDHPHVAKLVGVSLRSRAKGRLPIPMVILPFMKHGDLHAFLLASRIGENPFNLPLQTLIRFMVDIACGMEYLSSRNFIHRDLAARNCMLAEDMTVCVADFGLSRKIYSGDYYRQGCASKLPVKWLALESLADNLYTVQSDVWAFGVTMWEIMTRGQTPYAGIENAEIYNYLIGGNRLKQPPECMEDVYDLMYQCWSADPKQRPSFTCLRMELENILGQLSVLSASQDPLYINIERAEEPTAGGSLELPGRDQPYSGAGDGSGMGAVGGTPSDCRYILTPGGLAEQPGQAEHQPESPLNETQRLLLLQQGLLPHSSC

[20] = molecular target: Fibroblast growth factor receptor 3 (Homo sapiens) (UniProt P22607); conditions: at 0.1 µM

Sequence of Fibroblast growth factor receptor 3 (Homo sapiens) (P22607 23-806 limits assumed): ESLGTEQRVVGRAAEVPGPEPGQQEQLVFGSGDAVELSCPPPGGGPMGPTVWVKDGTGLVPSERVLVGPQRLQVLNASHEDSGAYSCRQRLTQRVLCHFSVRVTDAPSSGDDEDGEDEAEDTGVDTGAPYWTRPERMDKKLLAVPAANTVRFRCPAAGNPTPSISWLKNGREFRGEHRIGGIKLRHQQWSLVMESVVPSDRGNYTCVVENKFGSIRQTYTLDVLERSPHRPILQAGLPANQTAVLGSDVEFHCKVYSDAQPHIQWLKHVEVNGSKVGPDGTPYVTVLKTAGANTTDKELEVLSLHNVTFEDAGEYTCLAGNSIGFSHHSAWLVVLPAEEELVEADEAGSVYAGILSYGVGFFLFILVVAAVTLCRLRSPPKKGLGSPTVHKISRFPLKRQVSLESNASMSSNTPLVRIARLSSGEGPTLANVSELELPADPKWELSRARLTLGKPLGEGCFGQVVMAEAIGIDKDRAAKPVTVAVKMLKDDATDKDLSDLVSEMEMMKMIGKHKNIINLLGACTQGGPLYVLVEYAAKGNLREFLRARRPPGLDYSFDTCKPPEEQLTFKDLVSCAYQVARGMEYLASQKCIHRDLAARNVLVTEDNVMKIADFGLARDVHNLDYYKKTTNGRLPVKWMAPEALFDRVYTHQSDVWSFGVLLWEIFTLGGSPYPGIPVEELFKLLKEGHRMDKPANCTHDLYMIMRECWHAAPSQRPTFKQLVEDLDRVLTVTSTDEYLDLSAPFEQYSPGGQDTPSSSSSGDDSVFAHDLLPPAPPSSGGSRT
Sequence of Tyrosine-protein kinase Fgr (Homo sapiens) (P09769 2-529 limits assumed): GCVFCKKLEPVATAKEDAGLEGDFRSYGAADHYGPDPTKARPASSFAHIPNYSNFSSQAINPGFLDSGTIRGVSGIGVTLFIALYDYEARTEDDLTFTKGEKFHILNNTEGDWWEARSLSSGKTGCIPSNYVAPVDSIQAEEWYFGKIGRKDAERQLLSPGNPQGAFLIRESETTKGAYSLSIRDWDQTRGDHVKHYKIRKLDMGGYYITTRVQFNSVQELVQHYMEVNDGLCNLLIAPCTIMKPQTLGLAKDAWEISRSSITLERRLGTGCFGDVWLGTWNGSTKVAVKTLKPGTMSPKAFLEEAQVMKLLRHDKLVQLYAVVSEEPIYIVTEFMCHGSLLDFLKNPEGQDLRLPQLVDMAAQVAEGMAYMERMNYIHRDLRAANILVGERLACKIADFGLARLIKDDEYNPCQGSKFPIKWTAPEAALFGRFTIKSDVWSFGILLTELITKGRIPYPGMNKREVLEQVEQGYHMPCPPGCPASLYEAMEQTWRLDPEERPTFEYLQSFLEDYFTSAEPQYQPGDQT
Sequence of Fibroblast growth factor receptor 2 (Homo sapiens) (P21802 22-821 limits assumed): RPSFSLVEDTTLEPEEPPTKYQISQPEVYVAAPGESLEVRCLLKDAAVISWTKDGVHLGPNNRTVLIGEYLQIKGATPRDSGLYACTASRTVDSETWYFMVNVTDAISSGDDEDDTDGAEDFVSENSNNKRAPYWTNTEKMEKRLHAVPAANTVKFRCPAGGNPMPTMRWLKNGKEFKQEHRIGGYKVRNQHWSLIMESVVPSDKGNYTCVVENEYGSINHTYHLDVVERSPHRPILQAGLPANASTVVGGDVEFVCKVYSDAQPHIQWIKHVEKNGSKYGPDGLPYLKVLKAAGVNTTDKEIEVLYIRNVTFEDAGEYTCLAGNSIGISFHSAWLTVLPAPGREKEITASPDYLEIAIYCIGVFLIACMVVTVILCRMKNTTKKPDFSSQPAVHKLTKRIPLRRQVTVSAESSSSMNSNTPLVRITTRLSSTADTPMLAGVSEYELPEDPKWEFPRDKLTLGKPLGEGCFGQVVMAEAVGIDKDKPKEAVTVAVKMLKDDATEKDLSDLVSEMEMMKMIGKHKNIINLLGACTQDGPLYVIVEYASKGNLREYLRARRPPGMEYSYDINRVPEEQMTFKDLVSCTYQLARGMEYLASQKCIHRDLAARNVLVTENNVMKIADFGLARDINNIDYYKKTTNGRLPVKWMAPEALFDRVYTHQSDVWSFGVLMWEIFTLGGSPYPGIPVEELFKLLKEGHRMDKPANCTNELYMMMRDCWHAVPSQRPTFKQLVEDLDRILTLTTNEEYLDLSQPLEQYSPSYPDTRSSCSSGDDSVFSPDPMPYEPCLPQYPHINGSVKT
Sequence of Non-receptor tyrosine-protein kinase TYK2 (Homo sapiens) (P29597 whole entry): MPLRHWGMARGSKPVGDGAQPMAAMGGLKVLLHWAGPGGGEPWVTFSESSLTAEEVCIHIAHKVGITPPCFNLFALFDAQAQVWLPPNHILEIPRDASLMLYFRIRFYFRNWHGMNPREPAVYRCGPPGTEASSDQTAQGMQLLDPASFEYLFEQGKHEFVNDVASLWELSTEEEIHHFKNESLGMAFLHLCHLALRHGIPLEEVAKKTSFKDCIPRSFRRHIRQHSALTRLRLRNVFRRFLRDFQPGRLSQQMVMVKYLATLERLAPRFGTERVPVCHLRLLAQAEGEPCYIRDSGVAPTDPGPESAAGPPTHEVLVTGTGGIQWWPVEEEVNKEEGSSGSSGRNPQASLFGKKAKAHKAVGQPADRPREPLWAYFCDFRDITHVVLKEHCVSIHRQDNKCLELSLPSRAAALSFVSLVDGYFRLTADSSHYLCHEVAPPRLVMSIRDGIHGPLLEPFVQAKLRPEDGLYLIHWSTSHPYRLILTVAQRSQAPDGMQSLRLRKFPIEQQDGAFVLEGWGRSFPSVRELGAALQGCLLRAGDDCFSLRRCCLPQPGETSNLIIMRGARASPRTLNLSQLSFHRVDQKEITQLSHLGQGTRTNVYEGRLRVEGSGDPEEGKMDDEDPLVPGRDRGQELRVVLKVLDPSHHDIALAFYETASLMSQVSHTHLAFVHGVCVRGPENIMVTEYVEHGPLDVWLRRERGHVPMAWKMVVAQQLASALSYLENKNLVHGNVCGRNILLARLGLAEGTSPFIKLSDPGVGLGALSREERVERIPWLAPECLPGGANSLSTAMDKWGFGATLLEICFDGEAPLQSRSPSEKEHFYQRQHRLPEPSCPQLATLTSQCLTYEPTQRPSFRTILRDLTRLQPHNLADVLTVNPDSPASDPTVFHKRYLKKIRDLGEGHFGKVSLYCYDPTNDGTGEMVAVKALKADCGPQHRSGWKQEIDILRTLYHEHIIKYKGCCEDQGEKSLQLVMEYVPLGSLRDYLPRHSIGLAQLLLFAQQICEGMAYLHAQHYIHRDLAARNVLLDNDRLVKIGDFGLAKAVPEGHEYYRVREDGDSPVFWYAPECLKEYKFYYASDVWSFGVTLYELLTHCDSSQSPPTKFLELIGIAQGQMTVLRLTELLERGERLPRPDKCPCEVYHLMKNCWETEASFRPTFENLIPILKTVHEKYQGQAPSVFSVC
Sequence of Fibroblast growth factor receptor 4 (Homo sapiens) (P22455 22-802 limits assumed): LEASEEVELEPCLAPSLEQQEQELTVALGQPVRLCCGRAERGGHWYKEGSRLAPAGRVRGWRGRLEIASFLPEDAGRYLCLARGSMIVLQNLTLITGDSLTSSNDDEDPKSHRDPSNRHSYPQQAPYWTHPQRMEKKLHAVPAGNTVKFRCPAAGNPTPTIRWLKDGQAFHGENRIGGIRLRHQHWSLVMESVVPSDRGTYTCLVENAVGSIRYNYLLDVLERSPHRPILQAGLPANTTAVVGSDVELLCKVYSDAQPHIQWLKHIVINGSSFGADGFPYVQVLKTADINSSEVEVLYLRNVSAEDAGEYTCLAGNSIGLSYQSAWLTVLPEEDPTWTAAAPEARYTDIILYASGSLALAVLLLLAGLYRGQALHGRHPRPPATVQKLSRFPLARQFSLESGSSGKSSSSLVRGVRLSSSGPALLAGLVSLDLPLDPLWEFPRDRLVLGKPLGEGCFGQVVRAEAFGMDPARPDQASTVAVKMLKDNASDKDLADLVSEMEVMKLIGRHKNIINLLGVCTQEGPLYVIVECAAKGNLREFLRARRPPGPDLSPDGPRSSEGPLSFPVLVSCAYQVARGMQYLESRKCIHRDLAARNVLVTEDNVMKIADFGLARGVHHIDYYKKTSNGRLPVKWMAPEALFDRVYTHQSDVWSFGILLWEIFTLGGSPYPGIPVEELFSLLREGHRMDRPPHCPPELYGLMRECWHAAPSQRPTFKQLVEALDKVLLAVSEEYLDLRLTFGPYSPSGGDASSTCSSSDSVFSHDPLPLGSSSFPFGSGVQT
Sequence of Tyrosine-protein kinase Fer (Homo sapiens) (P16591 whole entry, looked up): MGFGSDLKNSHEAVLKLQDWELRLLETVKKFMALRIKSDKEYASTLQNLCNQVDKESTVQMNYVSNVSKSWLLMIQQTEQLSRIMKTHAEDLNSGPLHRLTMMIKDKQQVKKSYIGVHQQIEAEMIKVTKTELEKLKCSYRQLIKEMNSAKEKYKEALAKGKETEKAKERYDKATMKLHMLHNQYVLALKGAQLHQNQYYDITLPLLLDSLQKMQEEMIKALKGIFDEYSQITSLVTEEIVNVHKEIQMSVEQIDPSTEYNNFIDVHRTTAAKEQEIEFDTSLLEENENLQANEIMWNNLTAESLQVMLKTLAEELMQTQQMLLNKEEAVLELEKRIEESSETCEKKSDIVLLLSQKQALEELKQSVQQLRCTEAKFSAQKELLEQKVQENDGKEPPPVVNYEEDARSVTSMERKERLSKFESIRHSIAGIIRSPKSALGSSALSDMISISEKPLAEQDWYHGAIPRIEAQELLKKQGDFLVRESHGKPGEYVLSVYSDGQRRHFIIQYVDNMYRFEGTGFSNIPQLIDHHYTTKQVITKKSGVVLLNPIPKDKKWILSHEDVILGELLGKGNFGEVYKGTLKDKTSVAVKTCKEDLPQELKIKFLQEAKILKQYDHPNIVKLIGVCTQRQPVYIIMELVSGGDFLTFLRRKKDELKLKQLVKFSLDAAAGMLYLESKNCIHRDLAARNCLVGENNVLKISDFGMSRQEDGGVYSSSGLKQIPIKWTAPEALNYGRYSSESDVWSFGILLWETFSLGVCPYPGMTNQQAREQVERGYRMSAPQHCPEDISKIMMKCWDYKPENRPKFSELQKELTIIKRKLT

Structure (SMILES)	inhibition [1]	inhibition [2]	inhibition [3]	inhibition [4]	inhibition [5]	inhibition [6]	inhibition [7]	inhibition [8]	inhibition [9]	inhibition [10]	inhibition [11]	inhibition [12]	inhibition [13]	inhibition [14]	inhibition [15]	inhibition [16]	inhibition [17]	inhibition [18]	inhibition [19]	inhibition [20]
NS(=O)(=O)c1ccc(NC=C2C(=O)Nc3ccc4ncsc4c32)cc1	27.7%	12.3%	17.1%	13.4%	41.9%	31.5%	63.8%	65%	-2.6%	11.5%	6.25%	36.2%	19.3%	67.6%	47.7%	85.4%	59.9%	63.6%	8.88%	
COc1cc2ncn(-c3cc(OCc4ccccc4S(C)(=O)=O)c(C#N)s3)c2cc1OC	10.3%	2.71%	3.13%	12.1%	19.3%	8.86%	31.6%	24.1%	2%	1.47%	15.2%	59.6%	3.31%	15.7%	3.03%	11.6%	5.25%	1.09%	4.94%	9.71%
COC(=O)c1cncc(/C=C/c2c(C)cc(O)cc2C)c1	2%	1.96%	3.05%	4.08%	0.61%	4.05%	7.59%	4.87%	-1.32%	0.95%	5.81%	20.9%	0.94%	0.15%	2.01%	3.02%	-1.65%	-3.53%	3.21%	6.59%
CCn1c(-c2nonc2N)nc2ccc(F)cc21	7.92%	2.98%	2.83%	3.73%	10.2%	5.98%	4.55%	5.83%	2.81%	2.77%	4.5%	1.73%	3.79%	2.76%	2.66%	2.44%	-1.29%	-4.18%	3.03%	7.35%
Cc1ccc2c(-c3ccnc(Nc4ccc5c(c4)OCCO5)n3)c(-c3ccc(C(F)(F)F)cc3)nn2n1	-0.37%	0.95%	0.4%	0.28%	1.17%	-1.07%	0.36%	1%	1.94%	2.08%	4.97%	18.4%	-1.27%	-0.4%	2.13%	0.3%	-5.65%	0.31%	-0.13%	-1.98%
OCc1ccc(-c2nc(-c3ccccn3)c(-c3ccc4c(c3)OCO4)[nH]2)cc1	5.49%	3.6%	4.6%	5.91%	5.71%	5.49%	10.1%	7.28%	0.04%	4.36%	3.43%	8.26%	0.94%	2.09%	3.25%	5.93%	0.22%	-3.23%	3.25%	6.26%
FC(F)(F)c1ccc(-c2nn3ncccc3c2-c2ccnc(Nc3ccc4c(c3)OCCO4)n2)cc1	12.1%	-0.13%	1.22%	7.55%	6.28%	6.74%	11.1%	6.94%	6.29%	11.7%	25.6%	61.1%	1.91%	4.89%	1.7%	0.28%	4.42%	5.73%	1.27%	6.49%
Cc1cc(Cl)cc2c1NC(=O)C2=NNc1ccc(S(N)(=O)=O)cc1	5.08%	0.93%	0.42%	3.14%	2.77%	1.45%	3.49%	0.97%	-0.13%	2.64%	4.99%	2.96%	0.01%	-0.12%	2.63%	1.85%	-2.63%	0.66%	1.11%	1.47%
NS(=O)(=O)c1ccc(N/N=C2\C(=O)Nc3ccc(Cl)cc32)cc1	7.24%	2.52%	2.84%	1.63%	1%	2.43%	14.7%	13%	-1.18%	0.91%	4.13%	7.63%	2.91%	8.28%	16.4%	66.7%	-0.18%	0.36%	3.25%	5.81%
Cc1cc(O)cc(C)c1/C=C/c1cncc(C(=O)N(C)C)c1	1.61%	1.75%	1.31%	1.31%	1.65%	4.82%	5.81%	3.19%	-0.32%	2.26%	2.92%	9.21%	2.21%	3.14%	2.14%	2.25%	-0.23%	-2.56%	3.45%	3.74%
NC(=O)c1sc(-n2cnc3ccccc32)cc1OCc1ccccc1Br	3.22%	2.73%	4.01%	6.09%	6.22%	5.8%	4.79%	4.87%	1.18%	0.92%	1.44%	6.14%	-0.01%	4.57%	2.74%	1%	-6.76%	-4.77%	1.17%	5.69%
Cc1ccc(NC(=O)CC2CC2)cc1-c1ccc(C(=O)NCC2CC2)cc1	7.65%	2.28%	4%	5.11%	4.06%	1.09%	4.24%	3.92%	-2.17%	1.67%	7.45%	6.65%	-0.36%	1.74%	1.93%	3.21%	-2.84%	-2.78%	2.48%	2.17%
CN(C)C(=O)O[C@@H]1CN[C@@H](C#Cc2cc3ncnc(Nc4ccc(OCc5cccc(F)c5)c(Cl)c4)c3s2)C1	-0.72%	-0.22%	1.12%	-0.27%	1.69%	0.19%	4.88%	2.96%	-1.62%	0.26%	4.03%	8.75%	-0.77%	1.01%	-1.89%	-0.37%	-2.1%	0.28%	-0.78%	-0.96%
